Screens as filed in PubChem BioAssay.
PLK1 inh: blocks human PLK1 kinase activity. recombinant PLK1 kinase, TR-FRET peptide phosphorylation. inhibition, % at 10 µM. actives 0.53% (n = 97,000);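 active means inhibition of 50% or more in the single-concentration screen; inactive means inhibition below 50%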;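 further: 0% = DMSO max control and 100% = H-89 dihydrochloride min control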
CYP2C9 inhib: inhibitors of human CYP2C9 | P11712 | CYP2C9 Supersomes, luciferin-H conversion, luminescence | inhibition, % at 5 µM | actives 20% (n = 96,000);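 active means blocking of liver enzyme CYP2C9 beyond about 50% at 5 µM, limit read from the data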
Target sequence (P11712 whole entry, looked up): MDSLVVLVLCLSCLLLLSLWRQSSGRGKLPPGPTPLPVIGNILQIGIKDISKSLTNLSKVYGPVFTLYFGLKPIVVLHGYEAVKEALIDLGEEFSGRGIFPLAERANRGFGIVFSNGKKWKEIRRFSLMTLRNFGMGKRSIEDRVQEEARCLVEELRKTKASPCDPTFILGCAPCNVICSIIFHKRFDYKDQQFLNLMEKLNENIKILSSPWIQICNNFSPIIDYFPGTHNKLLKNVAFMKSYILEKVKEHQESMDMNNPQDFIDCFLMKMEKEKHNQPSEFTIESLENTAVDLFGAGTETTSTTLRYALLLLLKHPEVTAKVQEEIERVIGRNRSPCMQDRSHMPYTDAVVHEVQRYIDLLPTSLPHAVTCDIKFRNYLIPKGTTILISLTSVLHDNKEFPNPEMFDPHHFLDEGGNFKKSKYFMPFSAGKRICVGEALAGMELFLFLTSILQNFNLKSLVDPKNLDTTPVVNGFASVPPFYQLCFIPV
CYP2C19 act: cytochrome P450 2C19 (human) activation; activation factor at 5 µM; AID 1025; recombinant CYP2C19, luciferin-H EGE luminescence; hits give high values; 0 = fully inhibited enzyme, 1 = untreated enzyme; P33261; 96,000 tested, under 10 active;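 active means activation factor of at least 2 at 5 µM in the primary screen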;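 further: 0 = wells with 2.5 mM tranylcypromine and 1 = vehicle-only wells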
Plk1 PBD FP: inhibitors of human Plk1 polo box domain binding; P53350; Plk1 PBD phosphopeptide binding, fluorescence polarization; inhibition, %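 (tested at about 20 µM)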; actives 0.13% (n = 97,000); AID 693; in the data active means inhibition above about 34%, passing the limit was not always enough
CYP2C19 inh: blocks human cytochrome P450 2C19. actives 21% (n = 96,000). inhibition, % at 5 µM. CYP2C19 Supersomes, luciferin-H EGE luminescence, 30 min. P33261;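 active means CYP2C19 inhibition above a set limit at 5 µM in the primary screen, cut at about 50% in these data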;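 further: plate controls were negative control wells for no effect and 2.5 mM tranylcypromine positive control for full effect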
CYP2C9 act: CYP2C9 (human) activation | activation factor at 5 µM | AID 1024 | actives 1.4% (n = 96,000) | recombinant CYP2C9, luciferin-H conversion, luminescence; hits give high values; factor 1 = untreated enzyme, 0 = blocked | P11712;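 active means activation factor of 2 or more for CYP2C9 at a 5 µM dose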;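 further: 0 = sulfaphenazole-blocked wells and 1 = vehicle-only wells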
Numbers without * were called inactive; · = not tested or not shown. Most compounds without a hit are left out; they make up all but 28% or so of the library.

SMILES | PLK1 inh | CYP2C9 inhib | CYP2C19 act | Plk1 PBD FP | CYP2C19 inh | CYP2C9 act
Cc1cc(C(=O)O)sc1C | 4.0 | · | · | -15.4 | · | ·
COc1ccc(NC(=O)CSc2ncccc2C(=O)OC(C)C)cc1OC | -3.0 | 76.9* | 0.1 | -2.5 | 92.0* | 0.2
CCN(CC)S(=O)(=O)c1ccc(S(=O)(=O)Nc2ccc3c(c2)oc2ccccc23)cc1 | -4.3 | 99.5* | 0.3 | 10.3 | 69.6* | 0
COC(=O)Nc1nnc(-c2ccccc2Cl)s1 | -5.0 | -20.5 | 0.8 | 9.1 | 19.9 | 1.2
Cc1cc(C)cc(-n2nnnc2-c2cn(C)nc2C(F)(F)F)c1 | -3.3 | 20.4 | 0.3 | -28.8 | 74.7* | 0.8
CCSC1=C(C#N)C(c2ccccc2Cl)CC(=O)N1 (centres undefined) | -11.4 | 18.0 | 0.7 | -26.4 | 29.7 | 0.8
COc1cc(NC(=O)c2cccs2)c(C(=O)OCC(=O)NCc2ccccc2)cc1OC | -8.3 | 49.2 | 0.8 | -4.6 | 17.0 | 0.5
CC1CCN(C(=S)c2ccc(O)cc2)CC1 | -9.3 | -9.4 | 0.5 | -17.6 | 45.3 | 1.1
Cc1cc(NCCOCCO)n2ncc(-c3ccc(Cl)cc3)c2n1 | -11.3 | 27.7 | 0.7 | -16.2 | 29.3 | 0.7
COC(=O)CCC(=O)Nc1nc(-c2ccccc2)cs1 | -11.9 | · | · | 10.6 | · | ·
COc1ccc(S(=O)(=O)NCC(c2cccnc2)N2CCN(c3ccccc3)CC2)cc1C (centres undefined) | -27.0 | 86.1* | 0.3 | -15.5 | 73.4* | 0.1
Cc1ccc(OCc2nnc(SCC(=O)c3cccs3)n2-c2ccccc2)cc1C | -13.0 | 3.6 | 0.9 | 4.5 | 8.0 | 1
CCCCN(Cc1ccccc1)S(=O)(=O)c1ccc2[nH]c(=O)oc2c1 | -10.7 | 15.8 | 0.2 | 35.8 | 75.6* | 0.8
C/C(=C(\C#N)C(=O)NC1CCCCC1)N(C)C | -6.0 | 0.0 | 0.8 | 19.5 | 21.8 | 1
O=C(NCCc1ccccc1)C1CCCN(S(=O)(=O)c2cccs2)C1 (centres undefined) | -8.6 | 85.5* | 0.5 | 7.0 | 45.4 | 0.1
C/C(=C\C(=O)c1ccc(Br)cc1)NCc1ccc(C)cc1 | -2.2 | 22.4 | 0.9 | -5.0 | 10.1 | 0.8
COc1ccc(C)cc1NC(=O)CCC(=O)Nc1ccc2nc(N3CCN(C)CC3)cc(C)c2c1 | · | 34.1 | 0.6 | · | 43.3 | 0.7
Cc1ccc(S(=O)(=O)NCC(C)NS(=O)(=O)c2ccc(C)cc2)cc1 (centres undefined) | -7.2 | -14.8 | 0.7 | -12.6 | 33.2 | 1.1
COc1ccc(CNC(=O)C2CCCN(S(=O)(=O)c3cc(C)ccc3OC)C2)cc1 (centres undefined) | -22.1 | 43.6 | 0.5 | 3.9 | 46.3 | 0.6
COc1cccc(Oc2cncnc2-c2ccc(OC)cc2O)c1 | 0.6 | 99.1* | 0 | 8.7 | 98.3* | 0
NS(=O)(=O)c1ccc(NC(=O)N2c3ccccc3Sc3ccccc32)cc1 | -14.3 | -6.9 | 1.1 | -9.6 | -11.6 | 1.1
c1ccc(-c2cc(-c3nn4c(-c5ccco5)nnc4s3)c3ccccc3n2)cc1 | -10.4 | 77.3* | 0.6 | 9.3 | 37.2 | 0.2
CN1CCN(C(=O)c2cc3nc(-c4ccccc4)cc(-c4ccccc4)n3n2)CC1 | -4.1 | 41.5 | 0.6 | -6.2 | 40.7 | 0.6
O=C(C1CCCCN1S(=O)(=O)c1ccc(F)cc1)N1CCN(c2ccccc2F)CC1 (centres undefined) | -7.7 | 35.5 | 0.6 | -8.2 | 39.0 | 0.6
O=C(NCCCN1CCOCC1)c1cc(-c2ccc(O)cc2)on1 | -22.5 | -121.3 | 1.1 | -13.2 | -7.8 | 2.2*
Cc1ccc(N2CC(C(=O)NCC3CCCO3)CC2=O)cc1Cl (centres undefined) | · | -161.5 | 1 | · | 2.1 | 2.6*
Cc1cccc(C2CC(c3ccc(F)cc3)Nc3nc(N)nn32)c1 (centres undefined) | -14.2 | 4.1 | 0.4 | -17.1 | 58.0* | 1
CCOC(=O)c1cc(C#N)c(SC)nc1-c1ccccc1 | -9.6 | 47.1 | 0.8 | -40.5 | 17.2 | 0.5
CN(C)C(=O)CSc1nnc([C@H](Cc2c[nH]c3ccccc23)NC(=O)OC(C)(C)C)o1 | · | 13.4 | 0.9 | · | 10.3 | 0.9
